SMILES strings stand for the structures. Records with an inconclusive call do not appear. Unmarked numbers belong to inactive results. Activity calls are given as the source filed them. Calls come from the whole dose curve; as a rule, active = well fitted inhibition curve with a large enough effect; inconclusive = small, poorly fitted or top-dose-only effect; inactive = flat fitted curve, though single readings scatter.
% is set by controls: 0 for no effect and ±100 for the full control effect; potency is the fitted concentration of half-maximal effect.

The first test can be described thus: Drug repurposing screens with cells derived from glioblastoma tumor samples (AID 1345199). Note: nearly all actives have a fitted effect of over 40% in size. The conditions noted are these: GBM patient neurospheres viability, ATP luminescence, 48 h; at 46.1 µM (top of the series); tumour line C. Put shortly: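 Four patient lines of CD133+ GBM neurospheres were screened at several concentrations; hits were retested in those lines plus three slower-growing GBM lines, using 48-hour treatment and ATP-based viability.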
For `CCCCCCCCCCC(CO)CCCCCCCC` (centres undefined), the activity, negative = cell killing was 14%.

Turning to `Cc1[nH]c(C)c(Cl)c(=O)c1Cl`, the activity, negative = cell killing was -6.6%. On the same count and under the same terms, then `NC(=O)c1ccc([N+](=O)[O-])cc1Cl`, with -36.6%; and `NC(=O)CCCCC1CCSS1` (centres undefined), with 2.37%; and `CCCCCC(C)N` (centres undefined), with -13.3%.

Staying with this test, now noted: GBM patient neurospheres viability, ATP luminescence, 48 h; tumour line A.
Take `Cc1cc(-n2nc3ccc(Cl)cc3n2)c(O)c(C(C)(C)C)c1`: the Potency is 7.94 µM (active). In the case of `CC1CCN(CCCC(=O)c2ccc(F)cc2)CC1`, the Potency was 10 µM (active). Still for that read-out and setting: as for `Nc1ccc(C(=O)Oc2ccccc2)c(O)c1`, the figure is 11.2 µM (active); as for `CCCCCCCCCCC(CO)CCCCCCCC` (centres undefined), 25.1 µM (active).

The values are drawn from PubChem BioAssay (NCATS).
